Compounds with a hit are over-represented: about 2.1% of the library has one in this group of screens.
Giardia kill: kills Giardia lamblia; activity change, % at 7.66 µM, hits read low; AID 540267; Giardia lamblia trophozoite viability; 340,000 tested, 0.15% active; in the data active = activity change below about -80%; inconclusive = between about -30% and that limit;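 also: parasites exposed to compound for two days anaerobically before the ATP read; % is scaled to controls: 0 for no effect and ±100 for the full control effect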
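Giardia trophozoites, 100 cells per well, were exposed to compounds for 48 hrs at 37 deg C under anaerobic conditions; viability was then read as ATP content by bioluminescence after 15-30 min at room temperature.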
p53 reactivation: restores transcriptional activity of mutant p53 | 320,000 tested, 0.063% active | H1299 p53-A138V BP100-luciferase reporter, luminescence, 24 h | Potency, µM (highest dose often 92.2 µM), for inactives: top-dose activity change, positive = activation, usual class: activators; also: potency is read from the fitted curve at half-maximal effect; % of control where 0% means no effect; nearly all actives have a fitted effect of over 45% in size
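p53-null H1299 cells stably carrying temperature-sensitive p53-A138V and a BP100-luciferase reporter were pinned with compounds (4-point, 1:5 series) and held 24 hrs at 37 deg C. Luminescence was read 10 min after detection reagent.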
B2AR arrestin: agonists driving beta-arrestin recruitment to human beta2-adrenergic receptor | P07550 | beta-arrestin recruitment to beta2AR, cell-based reporter | Potency, µM (series often up to 46.1 µM), for the others: top-dose activation, hits mostly activators | 330,000 tested, 0.02% active | AID 492947;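 also: potency is read from the fitted curve at half-maximal effect; 0% = DMSO controls and full agonism = EC100 isoproterenol or metaproterenol; nearly all actives have a fitted effect of over 65% in size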
Target sequence (P07550 whole entry, looked up): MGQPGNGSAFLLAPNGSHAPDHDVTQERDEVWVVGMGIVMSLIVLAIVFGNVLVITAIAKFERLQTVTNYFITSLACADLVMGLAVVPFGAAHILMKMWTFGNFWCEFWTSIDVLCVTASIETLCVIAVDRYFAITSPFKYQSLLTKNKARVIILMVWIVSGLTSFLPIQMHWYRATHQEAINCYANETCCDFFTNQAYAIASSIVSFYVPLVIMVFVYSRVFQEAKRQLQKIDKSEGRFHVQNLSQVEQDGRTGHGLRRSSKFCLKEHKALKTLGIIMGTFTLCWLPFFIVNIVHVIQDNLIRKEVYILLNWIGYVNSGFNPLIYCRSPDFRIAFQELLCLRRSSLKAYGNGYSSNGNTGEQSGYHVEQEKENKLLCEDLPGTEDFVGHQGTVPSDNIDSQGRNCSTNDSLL
ClpP mod: qHTS Assay for Activators of ClpP; ATP-dependent Clp protease proteolytic subunit (Bacillus subtilis (strain 168)), P80244; purified B. subtilis ClpP, FRET peptide cleavage, 20 min; Potency, µM (highest dose often 57.5 µM), for inactives: top-dose activity change, negative = active; 340,000 tested, 1.9% active; AID 651965, 2013; active = well fitted falling curve with a large enough effect; inconclusive = small, poorly fitted or top-dose-only effect; inactive = no such curve, though single readings can be large or run the other way; also: potency is read from the fitted curve at half-maximal effect; the source files actives as falling curves though it sought activators and does not explain the sign; nearly all actives have a fitted effect of over 65% in size
Target sequence (P80244 whole entry, looked up): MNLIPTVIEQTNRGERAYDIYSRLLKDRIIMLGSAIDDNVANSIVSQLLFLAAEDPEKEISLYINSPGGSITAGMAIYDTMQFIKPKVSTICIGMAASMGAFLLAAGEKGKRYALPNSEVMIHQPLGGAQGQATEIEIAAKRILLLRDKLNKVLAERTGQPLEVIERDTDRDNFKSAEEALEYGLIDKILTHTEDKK
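ClpP 10 microg/mL final, pH 8 Tris/KCl buffer with BSA, glycerol, Tween-20; compound pinned in; FRET-FV substrate; RT 20 min; Ex320/Em430; ΔFRET vs ADEP 5.8 microM, DMSO, no enzyme.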
uPA surface inh: cell surface uPA generation inhibition | Potency, µM (highest dose often 38.3 µM), for inactives: at the top dose activity change, negative = inhibition, hits mostly inhibitors | AID 540303 | 330,000 tested, 0.31% active | cell surface uPA generation assay, qHTS; active = well fitted inhibition curve with a large enough effect; inconclusive = small, poorly fitted or top-dose-only effect; inactive = no such curve, though single readings can be large or run the other way; tested in mouse RAW 264.7 cells; also: potency is read from the fitted curve at half-maximal effect; % is scaled to controls: 0 for no effect and ±100 for the full control effect; nearly all actives have a fitted effect of over 55% in size
Mito fusion yeast: inhibitors of mitochondrial division or activators of mitochondrial fusion | 320,000 tested, 0.23% active | S. cerevisiae fusion-defective mutant growth rescue, CellTiterGlo 48 h | Potency, µM (highest dose often 46.1 µM), for the others: top-dose growth rescue (activation), actives largely listed as activators | AID 485298; also: potency is read from the fitted curve at half-maximal effect; % of control where 0% means no effect; nearly all actives have a fitted effect of over 45% in size
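Temperature-sensitive fusion-defective S. cerevisiae (e.g. fzo1-1, mgm1-5) were grown with compound in YPEG medium (3% ethanol, 3% glycerol) for 48 hours at 37C. Growth rescue was measured as viability by CellTiterGlo luminescence after 10 minutes at ambient.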
Starred values were filed as active, the others as inactive; ? = inconclusive; · = not tested or not shown. Unless noted, calls follow the shape of the dose curve; as a rule, active = well fitted curve in the direction sought with a large enough effect; inconclusive = small, poorly fitted or top-dose-only effect, or another doubt; inactive = no such curve, though single readings can be large; an effect the other way counts as inactive or inconclusive.

SMILES	Giardia kill	p53 reactivation	B2AR arrestin	ClpP mod	uPA surface inh	Mito fusion yeast
COc1ccc(-n2nc3c(N4CCCC(C(=O)NCCc5ccccc5C)C4)nnc(C)c3c2C)cc1 (configuration not stated)	·	·	·	4%	·	·
Cc1nn(C)c2c1c(-c1ccccc1)cc(=O)n2CC(=O)NC(C)c1ccccc1 (configuration not stated)	·	·	·	-17%	·	·
CCOC(=O)CCC(NC(=O)c1cncc(O)c1)C(=O)OCC (configuration not stated)	-2	3%	0%	28µM*	0%	14%
Cc1ccc(-c2nn(CC(=O)NCc3ccccc3)c3c2cnc2ccc(F)cc23)cc1C	·	·	·	-4%	·	·
CC1CCN(C2CCN(S(=O)(=O)c3ccc(F)cc3)CC2)CC1	11	1%	0%	-6%	1%	9%
c1ccc(OCc2nc3c4c(ncn3n2)-c2ccccc2CC42CCCC2)cc1	1	-3%	-1%	13µM*	2%	2%
COc1ccccc1-n1c(-c2ccc(NS(C)(=O)=O)cc2)n[nH]c1=S	-10	2%	0%	28µM*	2%	2%
Cc1ccccc1Cc1c(C)nc2c(-c3ccccc3)c(C)[nH]n2c1=O	·	·	·	4%	·	·
COc1ccc(-n2nc3c(N4CCCC(C(=O)NCc5ccccc5C)C4)nnc(C)c3c2C)cc1 (configuration not stated)	·	·	-1%	28µM*	·	-2%
CCOC(=O)c1cc2c(=O)n3ccccc3nc2n(Cc2ccccc2)c1=N	0	4%	0%	16µM*	5%	-3%
CCOc1ccc2[nH]c(=O)c(CN(CCO)C(=O)CC)cc2c1	-2	1%	0%	28µM*	0%	-3%
Cc1ccccc1NC(=O)c1ccc2c(c1)c(C)c(C)n2Cc1ccccc1	·	·	·	-11%	·	·
Cc1ccc(NC(=O)c2ccc3c(c2)C(=O)N(CC2CCCO2)C3=O)cc1C (configuration not stated)	-2	4%	7.1µM*	·	-2%	2%
CCCCNc1ccccc1C(=O)OCC(=O)Nc1ccc(S(N)(=O)=O)cc1	6	1%	0%	28µM*	5%	0%
CCC1(C)Cc2ccccc2-c2nc3n(c(=O)c21)CC(C(=O)O)S3 (configuration not stated)	-13	-16%	-1%	25µM*	-4%	-2%
CCN(CC)S(=O)(=O)c1ccc2[nH]cc(C(=O)NCCCN3CCCCC3C)c(=O)c2c1 (configuration not stated)	5	2%	-1%	22µM*	6%	1%
CCOc1c2c(c(-c3ccc4c(c3)OCO4)c3cc(OC)c(OC)cc13)C(=O)OC2	16	·	·	4%	·	·
Cc1ccc(S(=O)(=O)N2[C@@H](c3cccc(Cl)c3)C(C(=O)OC(C)(C)C)=CC[C@H]2c2ccc(C(C)C)cc2)cc1	·	·	·	-2%	·	·
O=C(c1ccccc1NS(=O)(=O)c1ccc(Br)s1)N1CCCC1	10	-2%	0%	16µM*	3%	-6%
COc1ccc2[nH]c(C)c(CN3CCC(C)CC3)c(=O)c2c1	17	1%	0%	10µM*	-1%	-3%
Cc1oc(C)c2c(=O)cc(-c3ccc4c(c3)OCO4)cc(OC(=O)c3ccccc3Br)c12	·	·	·	1%	·	·
Cc1cc(-c2nc3ccccc3o2)c2ccccc2n1	-3	6%	0%	6%	-9%	-2%
C=CCNC(=O)COc1ccc(S(=O)(=O)Nc2ccc(OCC)cc2)cc1	19	-9%	-2%	13µM*	0%	1%
CCCn1c(SCc2nc(-c3ccc(OC)c(OC)c3)no2)nnc1-c1ccccc1	·	·	·	2%	·	·
CCc1ccc(CNC(=O)C2CCCN(S(=O)(=O)c3ccc4c(ccn4C)c3)C2)cc1 (configuration not stated)	·	·	·	-24%	·	·
SMILES	Giardia kill	p53 reactivation	B2AR arrestin	ClpP mod	uPA surface inh	Mito fusion yeast
COc1ccc(OC)c(-n2c(C)ccc2-c2ccc(S(C)(=O)=O)cc2)c1	-13	2%	0%	28µM*	-2%	2%
CCCS(=O)(=O)c1ncc(Cl)c(C(=O)N2CCN(c3ccc(OC)cc3)CC2)n1	·	·	·	0%	·	·
Cc1cc(C)cc(N2CCn3c2nc2c3c(=O)n(Cc3c(F)cccc3Cl)c(=O)n2C)c1	·	·	·	-6%	·	·
Cc1ccc(C(=O)Nc2ccc3ccccc3c2)cc1	?	-77%	-1%	·	-16%	0%
CC1(C)Cc2c(C#N)c(N3CCN(C(=O)c4ccccc4Cl)CC3)nc(-c3ccco3)c2CS1	9	-2%	0%	28µM*	8%	-19%
CCOC(=O)Cc1[nH]nc2c1C(c1cccc(OC)c1OC)C(C#N)=C(N)O2 (configuration not stated)	1	-5%	-3%	-4%	1%	0%
COc1cc(-c2nc(C(N)=O)c3c(n2)n(-c2cccc(C)c2)c(=O)n3C)cc(OC)c1OC	·	·	·	22µM*	·	·
CC(=O)N1CCc2cc(Br)cc(S(=O)(=O)N3CCC(C(=O)Nc4ccc(C(C)C)cc4)CC3)c21	·	·	·	1%	·	·
Cc1cccc(CNC(=O)c2ccccc2N)c1	4	?	0%	8.9µM*	·	0%
CCOc1ccc(N2C(=O)C3C(c4ccccc4)=NN(c4ccccc4)C3C2=O)cc1 (configuration not stated)	0	-8%	0%	11µM*	8%	?
CCCNC(=O)N1CCN(c2nc(C(C)C)c3c(c2C#N)CC(C)(C)OC3)CC1	22	-4%	0%	5%	-96%	1%
O=C(NC1CCCCC1)C(c1ccncc1)N(Cc1ccccc1)C(=O)c1ccc(-c2ccccc2)[nH]1 (configuration not stated)	8	-3%	5%	?	-14%	-3%
Cc1nc(-c2ccc(S(=O)(=O)N(Cc3ccccc3)C(C)C)cc2)co1	·	·	·	-1%	·	·
CC(Oc1ccccc1)c1ccnc2nc(/N=C/N(C)C)nn12 (configuration not stated)	-18	-29%	0%	28µM*	·	1%
Cc1ccc(Cl)cc1NC(=O)C(=O)NCC(c1cccnc1)N1CCc2ccccc21 (configuration not stated)	·	·	·	-1%	·	·
COc1cc2[nH]c(=O)c(C(=O)NCCCN3CCCCC3)c(O)c2cc1OC	-14	-3%	0%	3.5µM*	5%	0%
COC(=O)c1ccccc1NC(=O)n1cc(C)cn1	-5	-5%	0%	32µM*	2%	4%
Cc1ccc(C(=O)Nc2ccc(-c3nc4ccccc4s3)c(O)c2)c(C)c1	·	·	·	1%	·	·
COc1cc(/C=C/C(=O)Nc2cccc(S(=O)(=O)N3CCOCC3)c2)ccc1OCC#N	-23	-19%	0%	-11%	?	-1%
COc1ccccc1CCNC(=O)Cc1c(C)c2cc3c(C)coc3cc2oc1=O	·	·	·	5%	·	·
CC(C)Oc1ccc(CNC(=O)Cn2c(-c3cccs3)cc3ccccc32)cc1	·	·	·	35µM*	·	·
COc1cc(OC)c2c(OC)cccc2n1	5	14%	3%	18µM*	-3%	0%
Nc1ncnc2c1C1(CCCCC1)Cc1ccccc1-2	-8	0%	0%	16µM*	-3%	2%

Source: PubChem BioAssay
